# ELG1 repair inh = blocks ELG1-dependent DNA repair in HEK293T cells | AID 504467 | actives 2.3% (n = 330,000) | Potency, µM (series often up to 46.1 µM), without a hit: at the top dose activity change, negative = inhibition, usual class: inhibitors | HEK293T ELG1-luciferase reporter, luminescence, 16 h; DNA damage induced by 5-fluorouridine; also: potency is read from the fitted curve at half-maximal effect; nearly all actives have a fitted effect of over 55% in size
#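 Cells (2,000 per well) received 5-fluorouridine plus test compound or DMSO and were incubated 16 hr at 37 °C, 5% CO2. Luciferase activity was read by luminescence 30 min after ONE-Glo addition; signal suppression marked inhibition of damage-induced ELG1 function.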
# TDP1 inh = inhibitors of human tyrosyl-DNA phosphodiesterase TDP1; recombinant TDP1, AlphaScreen DNA substrate cleavage; Potency, µM (doses to about 130 µM), for the others: at the top dose activity change, negative = inhibition, hits mostly inhibitors; actives 0.28% (n = 350,000); also: potency is read from the fitted curve at half-maximal effect; nearly all actives have a fitted effect of over 40% in size
#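 Enzyme-compound mixtures sat 15 min at room temperature, followed by a 5 min reaction with 15 nM final substrate and 10 min with AlphaScreen beads. Recombinant human Tdp1 was used at 1 nM final.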
# IL-1B inflam inh = inflammasome signaling inhibition, IL-1 beta readout; AID 743279; actives 4.7% (n = 360,000); THP-1 LPS/ATP IL-1B secretion, AlphaLISA, 16 h; hits give low values; activity change, % at 57.5 µM; in the data active = activity change below about -50%; inconclusive = mostly about -30% to -49%
#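 Secreted IL-1B measured by AlphaLISA bead assay after 16 h compound exposure of THP-1 cells; compounds (final up to 57.5 uM) added 1 h before LPS (250 ng/mL) and ATP (1.25 mM) stimulation; lower signal means less secretion.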
# TDP1 cell noCPT = qHTS for Inhibitors of human tyrosyl-DNA phosphodiesterase 1 (TDP1): qHTS in cells in absence of CPT | DT40 Tdp1-/- hTDP1 cells, no CPT, ATP luminescence, 48 h | Potency, µM (series often up to 46.2 µM), for inactives: at the top dose activity change, negative = growth inhibition, most hits filed as inhibitors | actives 15% (n = 420,000) | AID 686978, 2013; also: potency is read from the fitted curve at half-maximal effect; nearly all actives have a fitted effect of over 55% in size
#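 A cellular qHTS used chicken DT40 cells lacking endogenous Tdp1 but carrying stably transfected human TDP1. Compounds were applied without camptothecin, and cell growth kinetics were judged by ATP-dependent luminescence after ≥48 hr.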
# Giardia kill = Giardia lamblia killing; activity change, % at 7.66 µM, hits read low; Giardia lamblia trophozoite viability; actives 0.15% (n = 340,000); in the data active = activity change below about -80%; inconclusive = between about -30% and that limit;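 also: parasites exposed to compound for two days anaerobically before the ATP read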
#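 Media and compound were dispensed first, then trophozoites at 100 cells/well; plates sat 48 hrs at 37 deg C without oxygen before ATP luminescence reagent was added and read after 15-30 min at room temperature.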
# TDP1 cell CPT = DT40-hTDP1 cell growth loss with CPT | chicken DT40 Tdp1-/-;hTDP1 cells + 20 nM CPT, ATP luminescence, 48 h | Potency, µM (highest dose often 46.2 µM), inactives show at the top dose activity change, negative = growth inhibition, actives largely listed as inhibitors | actives 12% (n = 420,000) | AID 686979; also: potency is read from the fitted curve at half-maximal effect; nearly all actives have a fitted effect of over 55% in size
#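 Chicken DT40 Tdp1-/- cells complemented with human TDP1, 400 cells/well, exposed to compounds plus 20 nM camptothecin for at least 48 h at 37 C; viability read as ATP content by CellTiter-Glo luminescence.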
# Starred values were filed as active, the others as inactive; ? = inconclusive; · = no result given; [ ] = remark or other dose. The list is not random: actives were taken first. Their share in the collection is about 19%. Unless noted, calls follow the shape of the dose curve; as a rule, active = well fitted curve in the direction sought with a large enough effect; inconclusive = small, poorly fitted or top-dose-only effect, or another doubt; inactive = no such curve, though single readings can be large; an effect the other way counts as inactive or inconclusive. % is scaled to controls: 0 for no effect and ±100 for the full control effect.
SMILES,ELG1 repair inh,TDP1 inh,IL-1B inflam inh,TDP1 cell noCPT,Giardia kill,TDP1 cell CPT
Clc1ccc(C=NNc2ccccn2)c(Cl)c1,·,·,29,1%,-9,0%
Clc1nssc1=Nc1ccc(Br)cc1,?,-1%,-97*,13µM*,-11,10µM*
Cc1cccc(N=Nc2c(N)n[nH]c2-c2ccc(Cl)cc2)c1,-2%,7%,-54*,?,-8,?
COc1ccc2[nH]cc(CCNc3cc(-c4ccccc4C(F)(F)F)ncn3)c2c1,·,6%[56.1 µM],·,?,·,?
Cc1cc2c(NC(=O)Nc3ccc(C(C)(C)C)cc3)cccc2nn1,15µM*,4%,80,?,-25,?
Cc1cccc(C)c1NC(=O)CN1CCN(C(=O)CNC(=O)c2ccc(-c3ccccc3)cc2)CC1,·,·,29,16µM*,·,?
O=C(C[C@H]1C/C=C\CC[C@H](Cc2ccc(F)cc2)C(=O)OC[C@@H](Cc2c[nH]c3ccccc23)NC1=O)NCCO,-2%,2%,7,?,-23,?
Cc1ccc(O)c(NC(=S)NC(=O)Cc2ccc(Cl)cc2)c1,0%,·,86,?,6,?
CCN(c1ccccc1)S(=O)(=O)c1ccc(OC)c(NC(=O)CN2C(=O)NC(C)(C)C2=O)c1,20%,0%,-5,-1%,-6,-14%
CCOc1cnn(-c2ccccc2)c(=O)c1Cl,?,·,?,16µM*,4,?
CCCC1(CCC)NC(=O)N(CC(=O)Nc2ccc(Cl)c(S(=O)(=O)N3CCOCC3)c2)C1=O,?,0%,-63*,?,0,?
CCCCc1c(CCC)c(=N)c2ccccc2n1C,?,-4%,-77*,5.2µM*,7,23µM*
CCc1ccccc1Nc1nn2c(=O)c3ccc(C(=O)NCc4ccccn4)cc3nc2s1,?,0%,-14,12µM*,-5,?
O=C(Cc1cccc(NC(=O)C2CCN(C(=O)C3CCCCC3)CC2)c1)Nc1cccc(C(=O)N2CCCC2)c1,-26%,-1%,-2,?,8,-21%
S=C1Cc2ccccc2C(c2ccc(Cl)cc2)N1 (stereo not given),-14%,·,30,23µM*,6,?
CCOC(=O)C1=CCC(c2ccco2)N(S(=O)(=O)c2ccc(C)cc2)C1 (stereo not given),·,·,55,?,·,?
CC(C)=CCN1CCN(Cc2cc(C(C)C)n[nH]2)CC1CCO (stereo not given),2%,3%,-1,-24%,0,3%
O=C1c2ccccc2C(=O)N1CCCOc1ccccc1,?,-4%,44,7%,12,7%
Cc1ccc(OC(F)F)c(NC(=O)Nc2cccc(C(F)(F)F)c2)c1,?,-2%,-99*,?,18,13µM*
C=CCSC1=N/C(=C\c2cc(OCC)c(OC(C)=O)c([N+](=O)[O-])c2)C(=O)S1,-7%,-5%,19,?,12,16µM*
COc1ccc(N2CCN(C(=O)c3ccccc3NC(=O)c3ccccc3)CC2)cc1,1%,9%,0,-1%,15,-1%
CC(C)COc1ccc(C/C(N)=N/n2cnnc2)cc1,?,-5%,11,5.8µM*,2,5.2µM*
O=C(CSc1nc2ccc(Cl)cc2[nH]1)Nc1ccc2c(c1)CCC2,-2%,5%,4,?,0,?
Cc1oc(CC(C)C)cc1C(=O)Nc1cccc2ccccc12,-4%,3%,13,-30%,11,-29%

# Screens: PubChem, National Center for Advancing Translational Sciences (NCATS)
